ELG1 genotox = genotoxicity induction in ELG1-luciferase HEK293T cells; HEK293T ELG1-luciferase reporter, luminescence, 16 h; Potency, µM (titrated, usually from 46 µM), for the others: at the top dose activity change, positive = activation, most hits filed as activators; 330,000 tested, 1.3% active; AID 504466; further: % of control where 0% means no effect; nearly all actives have a fitted effect of over 60% in size
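Quantitative HTS format in 1536-well plates. HEK293T ELG1-luciferase reporter cells receive test compound and are incubated 16 hr at 37 °C, 5% CO2; ONE-Glo added, 30 min room temperature, then luminescence read.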
FLuc modulator = counter-screen for miR-21 project: firefly luciferase inhibitors or activators. P08659. AID 588342. 360,000 tested, 6.9% active. purified FLuc, Km substrates, luminescence inhibition. Potency, µM (highest dose often 57.5 µM), for inactives: top-dose activity change, negative = inhibition, usual class: inhibitors;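 further: plate controls were vehicle for no effect and reference inhibitor for full effect; nearly all actives have a fitted effect of over 55% in size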
Target sequence (P08659 whole entry, looked up): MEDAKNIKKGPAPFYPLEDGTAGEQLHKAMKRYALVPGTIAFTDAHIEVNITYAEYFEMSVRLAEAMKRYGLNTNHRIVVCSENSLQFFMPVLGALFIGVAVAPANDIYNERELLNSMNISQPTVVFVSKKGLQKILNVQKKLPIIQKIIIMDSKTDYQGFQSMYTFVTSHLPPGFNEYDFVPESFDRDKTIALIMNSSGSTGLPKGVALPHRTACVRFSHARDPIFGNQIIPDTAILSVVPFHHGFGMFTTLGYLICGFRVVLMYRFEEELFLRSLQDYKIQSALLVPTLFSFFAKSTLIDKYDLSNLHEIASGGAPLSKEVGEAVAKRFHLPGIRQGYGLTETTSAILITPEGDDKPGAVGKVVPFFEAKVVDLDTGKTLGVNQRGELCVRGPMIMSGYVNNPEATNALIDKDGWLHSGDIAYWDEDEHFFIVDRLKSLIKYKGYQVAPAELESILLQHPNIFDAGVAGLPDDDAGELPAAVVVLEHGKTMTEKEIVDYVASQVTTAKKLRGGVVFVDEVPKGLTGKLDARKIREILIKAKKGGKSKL
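Purified P. pyralis luciferase, 10 nM final, with Km-level 10 uM D-luciferin and 10 uM ATP in 50 mM Tris acetate pH 7.5, 10 mM Mg acetate, 0.01% Tween-20, 0.05% BSA; 6-point qHTS titration about 60 µM downward; luminescence read.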
NPC1 promoter act = NPC1 promoter activation | Huh7 NPC1 promoter luciferase reporter, 24 h | Potency, µM (highest dose often 9.22 µM), for inactives: at the top dose activation, actives largely listed as activators | 320,000 tested, 2.4% active | AID 485313; further: % of control where 0% means no effect; nearly all actives have a fitted effect of over 60% in size
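Luminescence from an NPC1 promoter-driven luciferase reporter in stably transfected Huh7 cells was measured after 24 h compound treatment at 37 °C, followed by 10 min ambient incubation with luciferase detection reagent.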
SMN2 splice up = SMN2 splice variant enhancement; HEK293 SMN2-luciferase splicing reporter, luminescence, 30-36 h; 210,000 tested, 2.8% active; Potency, µM (highest dose often 46.1 µM), for inactives: at the highest dose activity change, positive = activation, usual class: activators; further: % of control where 0% means no effect; nearly all actives have a fitted effect of over 55% in size
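qHTS luciferase splicing reporter: luminescence rises when SMN2 exon 7 is included in transfected HEK293 cells. Compound exposure lasted 30-36 h at 37C, with 4.5 mM final sodium butyrate as control, followed by a ONE-Glo read.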
ELG1 repair inh = blocks ELG1-dependent DNA repair in HEK293T cells; 330,000 tested, 2.3% active; HEK293T ELG1-luciferase reporter, luminescence, 16 h; DNA damage induced by 5-fluorouridine; Potency, µM (titrated, usually from 46.1 µM), for inactives: at the top dose activity change, negative = inhibition, most hits filed as inhibitors; further: on the % scale 0 is the no-effect control and ±100 the full control effect; nearly all actives have a fitted effect of over 55% in size
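Overnight (16 hr) co-exposure of 2,000 cells/well to 5-fluorouridine and compound at 37 °C preceded detection. Luciferase was quantified via ONE-Glo luminescence; loss of signal denotes inhibition.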
Rab9 prom act = activates the Rab9 promoter | Potency, µM (top dose mostly 9.22 µM), without a hit: top-dose activation, negative = inhibition, usual class: activators | Huh7 Rab9 promoter-luciferase reporter, luminescence, 24 h | 320,000 tested, 2.8% active | AID 485297; further: % of control where 0% means no effect; nearly all actives have a fitted effect of over 60% in size
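Luciferase signal after 10 min detection reagent at ambient indicates Rab9 promoter upregulation; stably transfected Huh7 cells were treated 24 h with compound in DMSO at 37 °C, 5% CO2.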
The depositor's hits bear a star; ? = inconclusive; . = no result given; [ ] = remark or other dose. Sampled rows, rich in hits. Any-hit rate of the full collection: about 9.2%. The call rests on the fitted dose curve; in most records, active means well fitted curve in the direction sought with a large enough effect; inconclusive means small, poorly fitted or top-dose-only effect, or another doubt; inactive means no such curve, though single readings can be large; an effect the other way counts as inactive or inconclusive. Potency means the concentration at half of the fitted maximal effect.

SMILES	ELG1 genotox	FLuc modulator	NPC1 promoter act	SMN2 splice up	ELG1 repair inh	Rab9 prom act
CN(C)c1ccc(-c2nc3ccccc3c(=O)[nH]2)cc1	0.82µM*	0.601µM*	0.355µM*	.	?	0.251µM*
CCc1nnc(NC(=O)CSc2ccc(-c3nc4ccc(C)cc4[nH]3)cn2)s1	13µM*	1.69µM*	2.82µM*	.	?	3.16µM*
COc1ccc(-c2csc(NC(=O)Cc3ccccc3F)n2)cc1OC	-24.4%	?	-12.7%	.	16.4µM*	-7.3%
CC(=O)Nc1ccc(S(=O)(=O)Nc2nc3ccccc3s2)cc1	-0.1%	4.9%	-1.0%	20.9%	12.6%	-0.1%
COc1ccc(NC(=O)O/N=C/c2ccccc2Cl)cc1	16.2%	30.1µM*	4.5%	.	?	-1.6%
Cc1ccccc1Cn1c(SCc2ccc(C(=O)NC(C)c3ccccc3)cc2)nc2ccncc21 (centres undefined)	.	-10.4%	.	-14.5%	.	.
Cc1noc2ncc(C(=O)c3cc(F)ccc3O)cc12	-0.3%	-0.5%	0.1%	-0.7%	-0.8%	3.7%
O=c1c(-c2ccc(Cl)cc2)c[nH]n1-c1ccccc1	12.2%	9.53µM*	?	.	?	-0.4%[1.84 µM]
COC(=O)N/N=C/c1cn(Cc2ccccc2Cl)c2ccccc12	-1.4%	1.4%	-3.9%	-62.3%	-14.1%	2.0%
O=C(COc1ccccc1)Nc1cccc(-c2ccc(N3CCOCC3)nn2)c1	2.31µM*	1.9µM*	1.78µM*	.	?	1.26µM*
CC(C)(C)S(=O)(=O)c1cnc(-c2ccc(Cl)cc2)nc1N	10.4%	?	2.51µM*	.	?	2.24µM*
COC(=O)CC1(c2ccccc2)C(=O)c2ccccc2C1=O	1.7%	6.0%	-2.0%	-0.3%	-0.3%	-0.3%
Cn1ccc2c(OCC(=O)Nc3ccc(OC(F)(F)F)cc3)cccc2c1=O	.	2.6%	.	.	.	.
Cc1ccc(Cl)cc1NC(=O)N1CCC(CN2CCc3ccccc3C2)CC1	.	-5.9%	.	.	.	.
CC(C)(C)C(=O)Nc1nc2nc(-c3ccccc3)cc(=O)n2[nH]1	.	?	.	1.8%	.	.
C/C=C(\C)c1nnc(NC(=O)c2ccco2)s1	16.4µM*	15.1µM*	?	12.6µM*	?	?
CCC1CN(C(=O)Nc2cccc3c2CCCC3)c2ccccc2O1 (centres undefined)	.	2.1%	.	.	.	.
O=C(C1CCN(c2nnc(-n3cccc3)s2)CC1)N1CCN(Cc2ccc3c(c2)OCO3)CC1	-1.1%	-2.4%	-6.3%	-83.8%	?	-13.1%
CC1=CC(=O)C(C(C)C)=C/C1=C(\c1cc(C(C)C)c(OP(=O)(O)O)cc1C)c1ccccc1C(=O)O	-20.9%	1.9%	-2.5%	.	18.3µM*	-7.1%
O=c1oc2ccccc2c(Nc2cc3ccccc3cc2O)c1[N+](=O)[O-]	7.3%	12µM*	?	.	?	?
Cc1c(-c2nc(-c3ccccc3)no2)nnn1-c1ccc(F)c(Cl)c1	.	-3.4%	.	.	.	.
CCn1c(C)cc(/C=C2/SC(=S)N(CC(=O)O)C2=O)c1C	-8.9%	2.69µM*	5.2%	-13.1%	12.2%	0.9%
O=C(CSc1cccs1)Nc1cccc2ccccc12	?	13.5µM*	?	12.6µM*	?	?
COC(=O)c1cc(Cl)ccc1NC(=O)CSc1ncc(S(=O)(=O)c2ccc(Br)cc2)c(=O)[nH]1	.	10.7µM*	.	0.9%	.	.
COc1ccc(Cn2cccc(NC(=O)Nc3cccc(OC)c3)c2=O)cc1	-7.1%	21.3µM*	-0.3%	.	?	2.3%
SMILES	ELG1 genotox	FLuc modulator	NPC1 promoter act	SMN2 splice up	ELG1 repair inh	Rab9 prom act
Cc1ccc(NC(=O)c2oc3ccccc3c2C)nc1	?	12µM*	3.55µM*	.	?	3.16µM*
O=C(Cn1c(SCCOc2ccccc2Cl)nc2ccccc21)N1CCCCC1	.	-10.2%	.	.	.	.
CCN(CC)C(=O)C1CCN(S(=O)(=O)c2ccc3c(c2)CCCN3C(=O)C2CCC2)CC1	-4.0%	-0.4%	0.9%	.	23.1µM*	-4.3%
CC[N+](CC)(CC)CC[C@](O)(c1ccccc1)C1CCCCC1	.	.	.	0.5%[20.6 µM]	.	.
Cc1cc(-c2cccs2)n[nH]1	1.4%	2.9%[2.3 µM]	1.6%	17.8%	3.9%	3.3%
O=C(O)C(O)C(O)(Cc1ccc(O)cc1)C(=O)O (centres undefined)	.	.	.	2.0%	.	.
O=S1(=O)CCN(Cc2csc(-c3cccs3)n2)CC1	?	19µM*	1.26µM*	.	?	1.78µM*
N#C/C(=C\c1ccc(C(=O)O)cc1)c1ccccn1	-2.5%	-18.1%	-1.1%	6.0%	8.9%	-2.9%
O=C(NC(=S)NC1CCCCC1)c1ccccc1	?	15.1µM*	?	.	?	?
O=C(O)c1ccc(N/N=C/c2cn(Cc3ccccc3F)c3ccccc23)cc1	?	21.3µM*	24.2%	.	?	?
Nc1ccc2nc(SCC(=O)Nc3ccc(N4CCOCC4)c(Cl)c3)sc2c1	?	?	12.3%	28.7%	11.3%	7.4%
Cc1ccc(/C=[N+](\[O-])c2ccc(N(C)C)cc2)c2nsnc12	11.7%	1.35µM*	?	10µM*	?	1.12µM*
NCCc1nnc(SCc2ccccc2F)o1	0.9%	1.9%	2.5%	-2.1%	9.5%	-0.4%
COc1ccc(-c2oc3c(CC=C(C)C)c(O[C@H]4OC(CO)C(O)C(O)C4O)cc(O)c3c(=O)c2O[C@@H]2OC(C)C(O)C(O)C2O)cc1 (some centres undefined)	.	.	.	-3.7%	.	.
COc1ccc(-c2cc(C(F)F)n3ncc(C(=O)NCCCN4CCCC4=O)c3n2)cc1	-11.3%	0.5%	3.3%	3.1%	6.51µM*	-1.7%
O=C(Nc1ccccc1C(=O)O)c1cccc(NC(=O)c2ccccc2Br)c1	-3.1%	23.9µM*	-0.1%	.	0.4%	-4.7%
C=CCn1cc(C(=O)NCc2ccco2)c(=O)c2cc(S(=O)(=O)N3CCCCCC3)ccc21	2.1%	-7.5%	0.1%	.	6.51µM*	0.1%
Cc1ccn2cc(C(=O)NCc3ccco3)nc2c1	11.3%	-12.0%	6.5%	15.1%	?	13.7%
Cc1ccccc1N1CCN(S(=O)(=O)c2nnc(NC(=O)c3ccc(C(C)C)cc3)s2)CC1	.	23.9µM*	.	.	.	.
O=C(CSc1nccn1-c1ncc(C(F)(F)F)cc1Cl)c1ccc(Cl)cc1	33.5%	?	3.98µM*	6.8%	?	3.55µM*
